SENP6 inh: SENP6 protease inhibition; inhibition, % at 10 µM; Recombinant SENP6 catalytic domain, aminoluciferin luminescence; Q9GZR1; 330,000 tested, 1.8% active;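 active = inhibition above about 50% at the single tested dose, limit read from the data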;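 also: plate controls were DMSO wells with enzyme for no effect and DMSO wells lacking enzyme for full effect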
PPC-1+TRAIL kill: PPC-1 cancer cell killing with TRAIL present | PPC-1 cells + TRAIL, ATPLite viability luminescence | cell killing (% activity), % at 4 µM or 5 µM | 220,000 tested, 0.41% active | AID 1443;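 active = cell killing above 50% in the first pass at 4 µM, then a duplicate retest at 5 µM averaging 50% or more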;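 also: plate controls were cells with TRAIL plus DMSO for no effect and medium-only wells lacking cells for full effect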
SENP8 block-1: blocks human SENP8 cleavage of Nedd8 substrate. recombinant SENP8, Nedd8 substrate fluorescence. Q96LD8. 360,000 tested, 0.64% active. AID 602440. inhibition, % at 20 µM; in the data active = inhibition mostly above about 40%, no sharp cut-off; inactive = mostly below about 27%
Target sequence (Q96LD8 whole entry, looked up): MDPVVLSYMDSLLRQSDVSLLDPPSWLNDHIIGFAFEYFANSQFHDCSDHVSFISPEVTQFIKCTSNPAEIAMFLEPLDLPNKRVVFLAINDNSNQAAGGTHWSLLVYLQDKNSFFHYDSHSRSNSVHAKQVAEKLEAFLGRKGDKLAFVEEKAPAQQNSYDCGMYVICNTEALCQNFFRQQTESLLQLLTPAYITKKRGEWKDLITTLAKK
SENP7 inh: blocks the human protease SENP7. Q9BQF6. 330,000 tested, 1.5% active. recombinant SENP7, Z-RLRGG-aminoluciferin luminescence, 40 min. inhibition, % at 5 µM. AID 434973;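 active = inhibition above about 50% at the single test dose, limit read from the data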;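 also: plate controls were DMSO with enzyme for no effect and no enzyme buffer wells for full effect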
TRAIL sens C8: sensitizes caspase-8 expressing cells to TRAIL; NB7+C8 cells + TRAIL, ATPlite viability luminescence; inhibition (viability loss, TRAIL sensitization), % at 10 µM; 360,000 tested, 1% active; AID 624354;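 active = compounds causing at least 50% loss of cell viability in the single-dose screen, relative to plate controls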
SENP8 block-2: inhibitors of human SENP8 protease | Q96LD8 | purified SENP8, Z-RLRGG-aminoluciferin cleavage, luminescence | inhibition, % at 10 µM | 330,000 tested, 1.2% active; in the data active = inhibition above about 50%
SENP8 confirm: human SENP8 inhibition, confirmed; shares compounds with SENP7 inh; Recombinant SENP8, Z-RLRGG-aminoluciferin luminescence, 60 min; inhibition, % at 12.5 µM; 6,200 tested, 40% active; AID 488912;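 active = mean inhibition across replicates above about 50%, limit read from the data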
SENP6 confirm: human SENP6 inhibition, confirmed; recombinant SENP6, Z-RLRGG-aminoluciferin luminescence; shares compounds with SENP7 inh; 6,200 tested, 58% active; inhibition, % at 12.5 µM
SENP7 confirm: confirmation of human SENP7 protease inhibitors. shares compounds with SENP7 inh. 6,200 tested, 69% active. inhibition, % at 12.5 µM. AID 488917. recombinant SENP7, Z-RLRGG-aminoluciferin luminescence, 40 min
Casp3 select: selectivity test for SENP inhibitors: human caspase-3 inhibition; purified caspase-3, Z-DEVD-aminoluciferin luminescence, 60 min; shares compounds with SENP7 inh; 6,200 tested, 60% active; inhibition, % at 12.5 µM;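 active = mean inhibition above about 50%, limit read from the data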;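 also: plate controls were enzyme with DMSO for no effect and wells without caspase-3 for full effect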
Target sequence (P42574 28-227 limits assumed): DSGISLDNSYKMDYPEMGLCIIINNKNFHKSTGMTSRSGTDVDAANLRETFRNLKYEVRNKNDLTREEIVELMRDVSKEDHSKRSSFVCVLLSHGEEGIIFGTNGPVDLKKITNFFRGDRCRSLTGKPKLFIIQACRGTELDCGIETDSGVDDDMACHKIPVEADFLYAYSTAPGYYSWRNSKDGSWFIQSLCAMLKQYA
SENP luc ctr: counter-screen for SENP inhibitors: luminescence interference; 6,200 tested, 39% active; Pre-incubated SENP8/Z-RLRGG-aminoluciferin, luciferase luminescence interference; AID 488919; inhibition, % at 12.5 µM; shares compounds with SENP7 inh;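 active = mean inhibition above about 50% when retested at one dose, limit read from the data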;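 also: plate controls were DMSO wells with completed reaction for no effect and substrate without enzyme for full effect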
The depositor's hits bear a star; . = no result given. The list is not random: actives were taken first. Their share in the collection is about 3%.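 The calls were made as follows, unless noted: active = mean inhibition above about 50% in the one-dose retest (limit read from the data); inactive = the rest.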

SMILES	SENP6 inh	PPC-1+TRAIL kill	SENP8 block-1	SENP7 inh	TRAIL sens C8	SENP8 block-2	SENP8 confirm	SENP6 confirm	SENP7 confirm	Casp3 select	SENP luc ctr
N#CCc1ccc(OCCCN2CCC(C(O)(c3ccccc3)c3ccccc3)CC2)cc1	.	.	16	.	-8	.	.	.	.	.	.
CC(C)NC(=O)OCc1c(COC(=O)NC(C)C)c([N+](=O)[O-])n2c1CCC2	.	.	16	.	7	.	.	.	.	.	.
Fc1ccccc1/C=C/c1ccc2ccccc2n1	11	39	-89	100*	77*	96*	100*	101*	104*	99*	99*
NC(=O)c1ccccc1OCC(=O)Nc1ccc(Cl)c(Cl)c1	52*	-30	13	27	6	18	15	21	64*	24	11
Cc1ccc(-n2nc3c(=O)n(CCCC(=O)NCCN4CCN(C)CC4)nc(C)c3c2C)cc1	-17	.	4	-7	13	-2	.	.	.	.	.
COc1cc(NC(C)CCCN)c2ncccc2c1Oc1ccccc1 (centres undefined)	74*	22	-13	30	-1	34	15	28	18	9	3
COc1ccc([C@H]2Cc3cc(O)cc(O)c3C(=O)O2)cc1O	95*	.	-121	90*	-4	88*	89*	88*	98*	90*	91*
O=C(O)c1ccc(Nc2cnc3ccccc3n2)cc1	93*	9	-70	97*	-6	88*	92*	92*	100*	97*	87*
CCOC(=O)c1ccc(NCc2nc3ccccc3[nH]2)cc1	93*	-8	-46	58*	39	85*	67*	61*	83*	68*	71*
O=C(Nc1ccc2c(c1)OCO2)c1noc2c1CCCC2	88*	.	6	81*	23	78*	85*	86*	98*	91*	14
O=C(Nc1ccc2c(c1)OCO2)c1nn(-c2ccccc2)c(=O)c2ccccc12	-17	12	31	3	10	-6	.	.	.	.	.
Cc1ccc2oc(-c3ccccc3C(=O)O)cc(=O)c2c1	-6	11	-17	-1	-18	-11	.	.	.	.	.
O=c1[nH]c(-c2ccccc2)cnc1-c1ccccc1	52*	.	-406	74*	27	33	8	12	12	19	12
O=Cc1nccc2ccccc12	.	.	-9	.	10	.	.	.	.	.	.
CCc1ccc(NC(=O)COC(=O)CC2CCCC2)cc1	-15	.	-6	-6	-6	-14	.	.	.	.	.
Cc1cccc(N/C=C/C(=O)c2ccc(Cl)cc2)c1	73*	.	-146	89*	33	66*	18	20	22	46	7
COc1ccccc1C(=O)Nc1nnc([C@H]2C[C@H](O)[C@@H](CO)O2)s1	.	.	9	.	-9	.	.	.	.	.	.
CCc1ccc(NC(=O)Cn2cccc2)cc1	-20	3	6	-9	4	-1	.	.	.	.	.
NC(=O)c1c(NC(=O)c2ccccc2)sc2c1CCN(Cc1ccccc1)C2	-8	.	-402	0	2	2	.	.	.	.	.
COc1ccc(-c2nn(-c3ccccc3)cc2C(=O)N2CCN(S(=O)(=O)c3cccc(F)c3)CC2)cc1	2	.	-2	3	7	0	.	.	.	.	.
Nc1nc(Nc2ccccc2F)sc1C(=O)c1ccccc1	72*	.	-21	35	12	59*	74*	69*	86*	44	76*
c1ccc(-c2cc3ccccc3[nH]2)cc1	39	.	-388	21	11	30	.	.	.	.	.

Screening results: PubChem BioAssay, Sanford-Burnham Center for Chemical Genomics
